Test results published in PubChem BioAssay (EPA / NIEHS).
The source made the active and inactive calls. Rule for the calls: active = hit-call score of the fitted dose curve at least 0.9, where 1 is the maximum; inactive = score below 0.9.

These compounds were tested against X-box-binding protein 1 (Homo sapiens) (UniProt P17861) (assay: ATG_Xbp1_CIS: Attagene CIS-FACTORIAL HepG2 Assay for human X-box Binding Protein 1 (XBP1) (AID 2282972)). Conditions: HepG2 XBP1 cis-element reporter, Attagene multiplex; actives raise or lower the signal.
X-box-binding protein 1 (Homo sapiens), sequence (P17861 whole entry, looked up): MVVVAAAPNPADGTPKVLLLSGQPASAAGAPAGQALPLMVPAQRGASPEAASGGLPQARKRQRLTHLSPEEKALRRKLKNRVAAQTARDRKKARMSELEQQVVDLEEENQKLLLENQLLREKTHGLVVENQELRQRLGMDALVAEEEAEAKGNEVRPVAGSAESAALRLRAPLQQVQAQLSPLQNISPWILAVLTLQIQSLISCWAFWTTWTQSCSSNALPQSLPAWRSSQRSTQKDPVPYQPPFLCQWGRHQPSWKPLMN
Method: ATG_CIS is a cell-based, multiplexed-readout assay that uses HepG2, a human liver cell line, with measurements taken at 24 hours after chemical dosing in a 24-well plate.ATG_Xbp1_CIS is one of 52 assay component(s) measured or calculated from the ATG_CIS assay. It is designed to make measurements of mRNA induction, a form of inducible reporter, as detected with fluorescence intensity signals by Reverse transcription polymerase chain reaction (RT-PCR) and Capillary electrophoresis technology.Data from the assay component ATG_Xbp1_CIS was analyzed into 1 assay endpoint. This assay endpoint, ATG_Xbp1_CIS, was analyzed with bidirectional fitting relative to DMSO as the negative control and baseline of activity. Using a type of inducible reporter, measures of mRNA for gain or loss-of-signal activity can be used to understand the reporter gene at the transcription factor-level as they relate to the gene XBP1. Furthermore, this assay endpoint can be referred to as a primary readout, because this assay has produced multiple assay endpoints where this one serves a reporter gene function. To generalize the intended target to other relatable targets, this assay endpoint is annotated to the dna binding intended target family, where the subfamily is basic leucine zipper.
Human liver HepG2 cells are transiently transfected with multiple reporter transcription units (MRTUs) in 6-well plates using FuGene 6 reagent (Roche; 3 ml FuGene/1 mg DNA). The MRTU constructs are regulated by a cis-regulating element (promoter). […] A major difference between the CIS and TRANS system is that in CIS activities of endogenous TFs are measured, whereas the TRANS assay evaluates changes in activities of exogenous, chimeric NR-Gal4 proteins. […] At the end of 24 hour incubation, total RNA was isolated using TriZol reagent (Invitrogen). The isolated RNA is then reverse-transcribed using oligo(dT) primer and Mo-MLV reverse transcriptase (Invitrogen) with DNAse I (Ambion) treatment for 30 min. The one-tenth of the produced cDNA was amplified by PCR using Taq DNA polymerase (Invitrogen) and two reporter sequence-specific primers. The PCR products were fluorescently labeled by primer extension with 6-arboxyfluorescein (6-FAM) 5'-labeled reporter sequence-specific primer (2 min at 95 C, 20 s at 68 C and 10 min at 72 C) and these products were digested with 5U of HpaI (New England Biolabs) for 2h at 37 C. The fragments were purified using Qiaquick PCR columns (Qiagen), analyzed on an ABI 3130xL genetic analyzer (Applied Biosystems) with peak positions identified by using a set of X-rhodamine (ROX)-labeled MapMarker1000 molecular weight standards (BioVentures). The raw capillary electrophoresis data was processed using Attagraph software (Attagene).
For `CC(C)Nc1ccc(NC(C)C)c2c1C(=O)c1ccccc1C2=O`, the outcome was “inactive”.
`CN(C(=O)C(F)(F)C(F)(F)C(F)(F)F)[Si](C)(C)C` was tested, and the outcome was “inactive”.
`CCOC(=O)CC(=O)C(F)(F)C(F)(F)F` was tested, and the outcome was “inactive”.
For `Cc1ccc(O)c(-n2nc3ccccc3n2)c1`, the outcome was “inactive”.
In the case of `C[Si](Cl)(Cl)CCC(F)(F)C(F)(F)C(F)(F)C(F)(F)C(F)(F)C(F)(F)F`, the outcome is reported as “inactive”.
`O=C1C=CC(=O)N1c1ccccc1` was tested, and the outcome was “inactive”.
With `CCCCCCCC/C=C\CCCCCCCC(=O)N(C)CC(=O)O` the outcome was “inactive”.
In the case of `O=C(O)C(F)(F)C(F)(F)C(F)(F)C(F)(F)C(F)(F)C(F)(F)C(F)F`, the outcome is reported as “inactive”.
`CCN=C1C=CC(=C(c2ccc(N(CC)CC)cc2)c2ccc(N(CC)CC)cc2)c2ccccc21` was tested, and the AC50 was 1.86 µM (active).
`OCC(F)(F)C(F)(F)C(F)(F)CO` was tested, and the outcome was “inactive”.
With `OCC(F)(F)C(F)(F)C(F)(F)C(F)(F)C(F)(F)C(F)(F)CO` the outcome was “inactive”.
With `CCCCCCCCn1sc(Cl)c(Cl)c1=O` the outcome was “inactive”.
`Oc1ccc2c(c1)CCC2` was tested, and the outcome was “inactive”.
`CSc1ccc(O)cc1C` was tested, and the outcome was “inactive”.
`CCCCCC/C=C/CCCCCCCC(=O)O` was tested, and the outcome was “inactive”.
With `O=C(O)CCC(F)(F)C(F)(F)C(F)(F)C(F)(F)C(F)(F)C(F)(F)C(F)(F)F` the outcome was “inactive”.
In the case of `O=C(Cl)c1ccc(Cl)cc1Cl`, the outcome is reported as “inactive”.
In the case of `Cc1cnccn1`, the outcome is reported as “inactive”.
With `C=C(C)CCCC` the outcome was “inactive”.
`CCCCC(CC)COC(=O)c1ccc(N(C)C)cc1` (stereo not given) was tested, and the outcome was “inactive”.
For `Cc1ccc(S(=O)(=O)C(I)I)cc1`, the AC50 was 7.84 µM (active).
In the case of `CC(=O)C=O`, the outcome is reported as “inactive”.
For `O=C(O)CCC(F)(F)C(F)(F)C(F)(F)F`, the outcome was “inactive”.
`O=C(O)C(F)(F)OC(F)(F)C(F)(F)OC(F)(F)C(F)(F)OC(F)(F)F` was tested, and the outcome was “inactive”.
With `C[Si](C)O[Si](C)C` the outcome was “inactive”.
For `CC(C)(C)c1cc(CCC(=O)NCCCCCCNC(=O)CCc2cc(C(C)(C)C)c(O)c(C(C)(C)C)c2)cc(C(C)(C)C)c1O`, the outcome was “inactive”.
`COCCC(=O)OC` was tested, and the outcome was “inactive”.
`O=C1c2c(O)ccc(Nc3ccc(CCO)cc3)c2C(=O)c2c([N+](=O)[O-])ccc(O)c21` was tested, and the outcome was “inactive”.
For `CCCCCCCCCCCCC[N+](C)(C)Cc1ccccc1`, the outcome was “inactive”.
In the case of `CCCCCCCCCCCCCC[P+](CCCC)(CCCC)CCCC`, the AC50 is reported as 0.834 µM (active).
For `CO[Si](C)(CCC(F)(F)C(F)(F)C(F)(F)C(F)(F)C(F)(F)C(F)(F)F)OC`, the outcome was “inactive”.
With `CCN(CC)c1ccc2c(c1)Oc1cc(N(CC)CC)ccc1C21OC(=O)c2ccccc21` the outcome was “inactive”.
`Cc1cccc(C)n1` was tested, and the outcome was “inactive”.
`O=C(O)C(F)(F)C(F)(F)C(F)(F)C(=O)O` was tested, and the outcome was “inactive”.
In the case of `Cc1ccc(O)cn1`, the outcome is reported as “inactive”.
With `CC1=CCC(=O)O1` the outcome was “inactive”.
`CC(C)OC(=O)COc1ccc(Cl)cc1Cl` was tested, and the outcome was “inactive”.
With `C=CC(=O)OCCC(F)(F)C(F)(F)C(F)(F)C(F)(F)F` the outcome was “inactive”.
For `CSc1ccc(Cl)cc1`, the outcome was “inactive”.
For `O=C=NCc1cccc(CN=C=O)c1`, the outcome was “inactive”.
